Measurements taken from PubChem BioAssay (Tox21).
Where “and” joins values, the source holds several entries; their conditions need not be identical. Identical values can stand only once. Inconclusive results are not listed. Some compounds were tested as several samples or in several runs, with calls that do not always agree. Calls of active or inactive are those of the source. Unless noted, the call rests on the fitted dose curve; in most records, active means well fitted curve in the direction sought with a large enough effect in the repeat runs; inconclusive means weak or mixed curves; inactive means no such curve, though single readings can be large; an effect the other way counts as inactive or inconclusive.

How the values were obtained:
[1] = molecular target: Retinoic acid receptor RXR-alpha (Homo sapiens) (UniProt P19793); experiment: qHTS assay to identify small molecule agonists of the RXR signaling pathway (AID 1159527; calls by dose curve; further: nearly all actives have a fitted effect of over 35% in size)
Retinoic acid receptor RXR-alpha (Homo sapiens), sequence (P19793 whole entry, looked up): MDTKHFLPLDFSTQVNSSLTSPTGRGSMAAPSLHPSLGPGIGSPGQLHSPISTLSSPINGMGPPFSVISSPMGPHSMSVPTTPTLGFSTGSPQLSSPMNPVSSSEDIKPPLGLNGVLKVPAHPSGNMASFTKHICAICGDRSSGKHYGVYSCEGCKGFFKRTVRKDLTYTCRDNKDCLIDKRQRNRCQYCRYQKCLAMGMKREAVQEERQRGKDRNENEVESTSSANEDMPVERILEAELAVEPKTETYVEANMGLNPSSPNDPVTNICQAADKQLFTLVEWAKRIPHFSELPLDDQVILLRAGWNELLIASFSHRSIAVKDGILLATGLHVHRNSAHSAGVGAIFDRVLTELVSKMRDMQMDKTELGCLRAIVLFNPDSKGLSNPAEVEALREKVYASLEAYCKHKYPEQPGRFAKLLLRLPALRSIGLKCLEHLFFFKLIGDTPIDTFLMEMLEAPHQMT
Outline: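 Agonist mode; 9-cis retinoic acid positive control. HEK 293T UAS-bla reporter cells, 2% charcoal-stripped FBS, 16 hr compound exposure at 37 C/5% CO2. LiveBLAzer B/G FRET substrate 2 hr RT; ex 405, em 460/530 nm.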

[2] = qHTS assay to identify small molecule agonists of the RXR signaling pathway - cell viability counter screen (AID 1159529); further: series mostly up to about 77 µM; nearly all actives have a fitted effect of over 50% in size
Outline: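 Luminescence from CellTiter-Glo (30 min, RT) measured viability in the same wells as the beta-lactamase reporter readout. Cells: GeneBLAzer RXR-alpha HEK 293T, 2% charcoal-stripped FBS. Compound exposure 16 hr, 37 C.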

[3] = qHTS assay to identify small molecule antagonists of the retinoid acid receptor (RAR) signaling pathway - cell viability counter screen (AID 1159551); further: nearly all actives have a fitted effect of over 35% in size
Outline: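 In this counter screen, the RARE-luciferase line C3RL4 was exposed for 6 h at 37 C and 5% CO2 to compounds with retinol at 1 uM final. Cellular ATP, read by luminescence, served as the viability measure.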

[4] = qHTS assay to identify small molecule antagonists of the retinoic acid receptor (RAR) signaling pathway (AID 1159552; further: nearly all actives have a fitted effect of over 50% in size; further: potency means the concentration at half of the fitted maximal effect)
Outline: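 Luminescence from a RARE luciferase reporter in C3RL4 cells served as read-out. Cells received compounds together with 1 uM final retinol and incubated 6 hr at 37 C before detection reagent was added for 30 min at room temperature.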

[5] = qHTS assay to identify small molecule agonists of the retinoic acid receptor (RAR) signaling pathway (AID 1159553); further: potency means the concentration at half of the fitted maximal effect
Outline: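 In this cell-based screen, 1,000 C3RL4 cells per well were cultured overnight, dosed with test chemicals in DMSO for 6 hr, and assessed for RARE luciferase luminescence.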

[6] = qHTS assay to identify small molecule antagonists of the estrogen related receptor (ERR) signaling pathway from Tox21 library - cell viability counter screen (AID 1224834); further: nearly all actives have a fitted effect of over 30% in size; further: potency means the concentration at half of the fitted maximal effect
Outline: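 Counter screen run in ERR cells (2,000 cells/well): cells pre-incubated 6 h, then treated with compounds for 17.5 h at 37 C. Fluorescence was read 30 min after CellTiter-Fluor addition.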

[7] = molecular target: Luciferin 4-monooxygenase (Photinus pyralis) (UniProt P08659); experiment: qHTS assay to identify small molecule inhibitors of firefly luciferase (AID 1224835); further: nearly all actives have a fitted effect of over 25% in size; further: potency means the concentration at half of the fitted maximal effect
Luciferin 4-monooxygenase (Photinus pyralis), sequence (P08659 whole entry, looked up): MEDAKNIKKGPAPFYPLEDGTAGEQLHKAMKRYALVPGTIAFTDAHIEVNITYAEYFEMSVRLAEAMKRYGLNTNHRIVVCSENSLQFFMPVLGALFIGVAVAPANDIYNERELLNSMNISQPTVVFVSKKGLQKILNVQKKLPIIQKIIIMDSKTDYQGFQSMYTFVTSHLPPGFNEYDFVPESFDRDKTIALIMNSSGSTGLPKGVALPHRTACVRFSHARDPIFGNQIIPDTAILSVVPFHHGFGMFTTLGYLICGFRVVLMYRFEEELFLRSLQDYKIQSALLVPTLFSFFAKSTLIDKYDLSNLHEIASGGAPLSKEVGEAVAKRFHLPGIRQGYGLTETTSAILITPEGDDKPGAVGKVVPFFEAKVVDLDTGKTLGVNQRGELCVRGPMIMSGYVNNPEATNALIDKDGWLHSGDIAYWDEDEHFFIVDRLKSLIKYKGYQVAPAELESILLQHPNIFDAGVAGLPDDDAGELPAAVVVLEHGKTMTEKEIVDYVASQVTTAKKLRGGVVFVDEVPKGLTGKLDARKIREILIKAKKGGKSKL
Outline: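 Quantitative HTS format; KM concentrations of both substrates. Purified P. pyralis FLuc activity quantified from luminescence images.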

[8] = qHTS assay to identify small molecule antagonists of the constitutive androstane receptor (CAR) signaling pathway - cell viability counter screen (AID 1224837); further: nearly all actives have a fitted effect of over 45% in size; further: potency means the concentration at half of the fitted maximal effect
Outline: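 CITCO at 50 nM final was added alongside compounds (15 concentrations) to double-stable hCAR/CYP2B6-2.2kb HepG2 cells. Following 23 hr at 37 C, cell viability was quantified by CellTiter-Fluor fluorescence intensity.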

[9] = molecular target: Nuclear receptor subfamily 1 group I member 3 (Homo sapiens) (UniProt Q14994); experiment: qHTS assay to identify small molecule agonists of the constitutive androstane receptor (CAR) signaling pathway (AID 1224839); further: nearly all actives have a fitted effect of over 15% in size; further: potency means the concentration at half of the fitted maximal effect
Nuclear receptor subfamily 1 group I member 3 (Homo sapiens), sequence (Q14994 whole entry, looked up): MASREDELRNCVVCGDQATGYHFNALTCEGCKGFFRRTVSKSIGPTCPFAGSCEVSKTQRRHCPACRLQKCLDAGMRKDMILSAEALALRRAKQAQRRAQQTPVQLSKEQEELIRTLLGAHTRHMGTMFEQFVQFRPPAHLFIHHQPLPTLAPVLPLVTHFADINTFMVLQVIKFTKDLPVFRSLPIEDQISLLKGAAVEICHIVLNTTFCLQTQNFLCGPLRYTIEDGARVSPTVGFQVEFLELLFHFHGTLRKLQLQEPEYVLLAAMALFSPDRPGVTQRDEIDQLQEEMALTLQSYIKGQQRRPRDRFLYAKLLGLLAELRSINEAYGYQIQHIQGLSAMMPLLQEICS
Outline: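 Luminescence read-out (ONE-Glo, 30 min, room temperature) from double-stable HepG2-CYP2B6-hCAR cells exposed 24 h to 15-point compound series in presence of 0.75 uM PK11195 final.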

[10] = qHTS assay to identify small molecule agonists of the estrogen related receptor (ERR) signaling pathway (AID 1224820)
Outline: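 Luminescence readout (One-Glo, 30 min RT) from NTP-supplied ERR cell line exposed to compounds for 18 h at 37 C. Cells seeded 2,000 per well and pre-incubated 6 h before pin-tool compound transfer.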

[11] = qHTS assay to identify small molecule antagonists of the estrogen related receptor signaling pathway with the pleiotropic PPARgamma coactivator (PGC) cell viability counter screen (AID 1224822; further: series mostly up to about 46 µM)
Outline: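 17.5 h compound treatment of PGC/ERR cells at 37 C; readout CellTiter-Fluor fluorescence; run alongside the PGC/ERR antagonist screen to flag cytotoxic compounds.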

[12] = qHTS assay to identify small molecule agonists of the estrogen related receptor signaling pathway with the pleiotropic PPARgamma coactivator (PGC) (AID 1224823)
Outline: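 Luminescence readout (One-Glo, 30 min RT) from PGC/ERR cell line treated 18 h at 37 C with pin-tool-delivered DMSO compound solutions; cells plated 6 h before dosing. Quantitative HTS format.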

[13] = molecular target: Nuclear receptor subfamily 1 group I member 3 (Homo sapiens) (UniProt Q14994); experiment: qHTS assay to identify small molecule antagonists of the constitutive androstane receptor (CAR) signaling pathway (AID 1224838); further: nearly all actives have a fitted effect of over 40% in size; further: potency means the concentration at half of the fitted maximal effect
Outline: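 Inhibition of CITCO-driven (50 nM final) CYP2B6 reporter expression is measured in HepG2 cells stably carrying hCAR. Fifteen compound concentrations are applied for 24 h at 37 C, followed by luciferase luminescence.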

[14] = qHTS assay to identify small molecule antagonists of the estrogen related receptor signaling pathway with the pleiotropic PPARgamma coactivator (PGC) from Tox21 10K library (AID 1224841; call rule not given here; further: actives are mostly falling curves and most rising ones were filed inactive; nearly all actives have a fitted effect of over 50% in size; further: potency means the concentration at half of the fitted maximal effect)
Outline: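 One-Glo luminescence, measured after half an hour at room temperature, quantified reporter output of PGC/ERR cells. These had been plated at 2,000 per well, incubated 6 h, dosed with compounds in DMSO, then kept 18 h at 37 C.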

[15] = qHTS assay to identify small molecule agonists of the constitutive androstane receptor (CAR) signaling pathway - cell viability counter screen (AID 1224836); further: series mostly up to about 92 µM; nearly all actives have a fitted effect of over 45% in size
Outline: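 Viability read-out: CellTiter-Fluor fluorescence after 23 h compound exposure at 37 C/5% CO2 in double-stable HepG2-CYP2B6-hCAR cells, with PK11195 present at 0.75 uM final; compounds tested in 15-point titration.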

[16] = qHTS assay to identify small molecule antagonists of the estrogen related receptor signaling pathway with the pleiotropic PPARgamma coactivator (PGC) from Tox21 10K library - cell viability counter screen (AID 1224840; active means well fitted cell-killing curve with a large enough effect in the repeat runs, not every such curve was filed as active; further: nearly all actives have a fitted effect of over 40% in size; further: potency means the concentration at half of the fitted maximal effect)
Outline: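 Readout: fluorescence intensity from CellTiter-Fluor after 30 min at 37 C/5% CO2. Preceded by 17.5 h treatment of PGC/ERR cells with DMSO-dissolved compounds, added 6 h post-seeding.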

[17] = qHTS assay to identify small molecule antagonists of the estrogen related receptor (ERR) signaling pathway - cell viability counter screen (AID 1224818); further: series mostly up to about 46 µM
Outline: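 Viability of ERR cells, CellTiter-Fluor fluorescence; 17.5 h compound exposure at 37 C, DMSO vehicle; 30 min reagent incubation at 37 C/5% CO2.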

[18] = qHTS assay to identify small molecule antagonists of the estrogen related receptor (ERR) signaling pathway (AID 1224819; further: potency means the concentration at half of the fitted maximal effect; nearly all actives have a fitted effect of over 50% in size)
Outline: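 Seed ERR cells 2,000/well; rest 6 h at 37 C/5% CO2; pin compounds in DMSO; incubate 18 h at 37 C; add One-Glo; wait 30 min at room temperature; measure luminescence.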

[19] = tested on: estrogen-related receptor alpha (ERRalpha) with PGC-1alpha coactivator, human; experiment: qHTS assay to identify small molecule antagonists of the estrogen related receptor signaling pathway with the pleiotropic PPARgamma coactivator (PGC) (AID 1224821; calls by dose curve)
Outline: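 PGC/ERR reporter cells; 6 h pre-incubation 37 C/5% CO2; pin-tool compound in DMSO, 18 h 37 C; One-Glo added, 30 min RT; luminescence read. qHTS antagonist mode.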

Measured: Potency

O=Nc1ccc(O)cc1
inactive: [1] | [2] | [3] | [4] | [5] | [6] | [7] | [8] | [9]

Oc1ccc2ccccc2c1
inactive: [1] | [2] | [3] | [4] | [5] | [6] | [8]

CS(=O)(=O)Nc1ccc([N+](=O)[O-])cc1Oc1ccccc1
inactive: [1] | [2] | [3] | [10] | [11] | [12] | [8] | [13] | [9] | [14]
active: [6] 30.6 µM

CCOC(=O)/C=C\C(=O)OCC
not listed: [9] | [10] | [11] | [12] | [13] | [17] | [18] | [19]
inactive: all other assays above

NCCc1ccc(O)c(O)c1
54.6 µM (active) and inactive: [6]
inactive: [1] | [2] | [3] | [17] | [7] | [15] | [16]

CC#C[C@]1(O)CC[C@H]2[C@@H]3CCC4=CC(=O)CCC4=C3[C@@H](c3ccc(N(C)C)cc3)C[C@@]21C
active: [4] 27.3 µM and 26.6 µM | [18] 22 µM | [19] 21.1 µM | [14] 21.7 µM and 29.8 µM
inactive: [2] | [3] | [17] | [10] | [12] | [7] | [13] | [9]

CCCCCCCCCCC=CC1CC(=O)OC1=O (stereo unspecified)
inactive: [1] | [2] | [3] | [6] | [15] | [8] | [13] | [9] | [16]
active: [7] 63.6 µM and 71 µM

OCCOCCOCCOCCO
inactive: [1] | [2] | [3] | [6] | [7] | [8]

Nc1c(S(=O)(=O)O)cc(Br)c2c1C(=O)c1ccccc1C2=O
inactive: [2] | [3] | [4] | [5]
active: [7] 35.6 µM
inactive and 24.3 µM (active): [6]

O=S(=O)(O)c1cc(S(=O)(=O)O)c2c(N=Nc3ccccc3)c(O)ccc2c1
active: [6] 54.7 µM and 34.4 µM
inactive: [1] | [2] | [3] | [7] | [13] | [9]

CC(=O)[C@@]1(O)CC[C@H]2[C@@H]3CCC4=CC(=O)CC[C@]4(C)[C@H]3CC[C@@]21C
inactive: [2] | [3] | [4] | [5] | [17] | [11] | [6] | [7]

CC1=C(CC(=O)O)c2cc(F)ccc2/C1=C\c1ccc(S(C)=O)cc1 (stereo unspecified)
61.1 µM (active) and inactive: [9]
inactive: [2] | [3] | [17] | [11] | [6] | [7] | [15] | [8] | [16]

CN(C)c1ccc(C(=N)c2ccc(N(C)C)cc2)cc1
active: [5] 41.6 µM | [6] 24 µM and 20.9 µM | [8] 24 µM and 26.3 µM | [13] 52.4 µM | [16] 30.3 µM and 20.9 µM
inactive: [2] | [4] | [9]
55.7 µM (active) and inactive: [7]

COC(=O)Nc1nc2ccc(Sc3ccccc3)cc2[nH]1
active: [9] 4.33 µM
inactive: [2] | [3] | [4] | [6] | [15] | [8]
